# Screening results (PubChem BioAssay)
# Sampled rows, rich in hits. Any-hit rate of the full collection: about 3.5%.
# Anthrax LF inh2 = blocks Bacillus anthracis lethal factor protease; P15917; multiplex microsphere protease cleavage assay, LF; inhibition, % at 10 µM; hit rate 0.12% among 360,000; AID 588501; further: plate controls were buffer without enzyme for full effect and enzyme alone for no effect
# Target sequence (P15917 whole entry, looked up): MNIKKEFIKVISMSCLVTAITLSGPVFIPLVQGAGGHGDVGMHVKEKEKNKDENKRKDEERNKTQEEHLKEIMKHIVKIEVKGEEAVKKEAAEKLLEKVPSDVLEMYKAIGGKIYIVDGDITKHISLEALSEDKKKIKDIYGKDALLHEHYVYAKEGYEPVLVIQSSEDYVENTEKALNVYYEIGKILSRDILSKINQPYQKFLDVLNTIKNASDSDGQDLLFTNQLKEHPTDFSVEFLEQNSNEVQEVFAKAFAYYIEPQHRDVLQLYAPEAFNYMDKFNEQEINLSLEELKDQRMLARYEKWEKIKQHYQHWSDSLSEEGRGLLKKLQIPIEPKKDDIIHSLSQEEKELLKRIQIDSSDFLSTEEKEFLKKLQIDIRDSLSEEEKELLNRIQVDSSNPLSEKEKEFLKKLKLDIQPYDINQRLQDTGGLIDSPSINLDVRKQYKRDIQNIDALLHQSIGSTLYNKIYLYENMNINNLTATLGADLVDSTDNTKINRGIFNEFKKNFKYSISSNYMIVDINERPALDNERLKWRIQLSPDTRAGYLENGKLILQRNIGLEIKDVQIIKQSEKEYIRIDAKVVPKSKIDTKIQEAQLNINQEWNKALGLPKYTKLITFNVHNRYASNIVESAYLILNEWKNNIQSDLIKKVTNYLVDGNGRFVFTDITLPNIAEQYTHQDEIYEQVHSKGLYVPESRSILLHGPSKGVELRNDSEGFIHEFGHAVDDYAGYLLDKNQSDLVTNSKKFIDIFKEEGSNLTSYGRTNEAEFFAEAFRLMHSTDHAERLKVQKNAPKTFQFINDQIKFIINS
# BJeLR lethal = kills HRASV12-expressing BJeLR cells. BJeLR (HRASV12) viability, CellTiter-Glo ATP luminescence, 48 h. inhibition, % (concentration not given with the values). hit rate 0.17% among 300,000. AID 1554; in the data active means inhibition above about 50%; inconclusive means no clear call, values can overlap the other calls
# Autofluor counter = compound fluorescence in toxin protease inhibitor counterscreen | fluorescence intensity (concentration not given with the values) | AID 624483 | hit rate 3.1% among 360,000 | compound autofluorescence counterscreen, microsphere flow cytometry; hits give high values; in the data active means fluorescence intensity above about 16000; inconclusive means no clear call, values can overlap the other calls
# BoNT-A LC inh2 = blocks Botulinum neurotoxin A light chain protease; multiplex microsphere protease substrate cleavage, flow cytometry; inhibition, % at 10 µM; hit rate 0.17% among 360,000; further: plate controls were buffer without enzyme for full effect and enzyme alone for no effect
# BoNT F protease = BoNT F light chain protease inhibition | Multiplex microsphere protease cleavage assay, flow cytometry | inhibition, % at 10 µM | hit rate 0.22% among 360,000 | AID 588497; in the data active means inhibition above about 35%, passing the limit was not always enough; inconclusive means no clear call, values can overlap the other calls; further: plate controls were buffer without enzyme for full effect and enzyme alone for no effect
# * = called active by the depositor; ? = inconclusive; . = no result shown. Unless noted, no stated cut-off is given here; in the data, active means inhibition above about 30%; inconclusive means no clear call, values can overlap the other calls; inactive means below that.
SMILES,Anthrax LF inh2,BJeLR lethal,Autofluor counter,BoNT-A LC inh2,BoNT F protease
Cn1nnnc1SCC(=O)NCc1cccc(C(=O)O)c1,0,8,20029*,?,1
Cc1nn(CCOc2ccccc2)c(=O)n1-c1ccc(Cl)cc1,-1,4,3910,0,4
COc1ccc(C2=NOC(C(=O)NCc3ccc(F)cc3)C2)cc1 (configuration not stated),-4,1,10404,0,2
Fc1ccc(NC(=S)N/N=C/c2cccc(Br)c2)c(F)c1,0,-6,20663*,?,-4
CC(C)(C)c1ccc(C(=O)NCC(=O)N/N=C/c2ccccc2OCC(=O)O)cc1,-1,4,3951,0,5
O=C(c1cnn2c(C(F)F)cc(-c3ccccc3)nc12)N1CCOCC1,-2,0,21284*,3,4
O=[N+]([O-])c1cc(S(=O)(=O)Nc2cccc(C(F)(F)F)c2)ccc1-n1nnc2ccccc21,0,5,2550,-1,-5
CCC(=O)Nc1ccc(C(=O)CSc2nnc(-c3ccc(O)cc3)n2CC2CCCO2)cc1 (configuration not stated),-2,20,23574*,-1,-1
CCNC(=O)OCc1cn(-c2ccccc2)nn1,-2,-2,2923,-2,-15
CCN(CC)c1ccc(/C=N/NC(=O)c2cccc(S(=O)(=O)N3CCOCC3)c2)c(O)c1,-4,54*,5170,1,-4
O=C(Oc1ccccc1)N1CCN(c2ccccc2F)CC1,-1,9,3580,-2,38*
COc1ccc(CNC(=O)C2CC(c3ccc(F)cc3)=NO2)cc1 (configuration not stated),-1,-6,22739*,1,2
CCOC(=O)N1CCN(C(=O)C2CCN(Cc3ccc(O)c(OCC)c3)CC2)CC1,-3,-6,4817,0,-2
CCNC(=S)NNC(=O)c1cc(-c2ccccc2C)nc2ccccc12,-5,14,10802,0,-9
CCN(CC)C(=O)c1cnn(-c2ccccc2)c1NC(=O)c1ccccc1F,-4,-3,20443*,6,7
Cc1cccc(C)c1-n1nnnc1C(c1ccnc2ccccc12)N1CCN(c2ccccc2F)CC1 (configuration not stated),-9,.,5897,0,7
CCSc1nnc(NC(=O)C(C(F)(F)F)C(F)(F)F)s1,-1,0,23475*,-1,-2
O=C(CCN1C(=O)c2ccccc2C1=O)Nc1sc2c(c1C(=O)NCc1ccco1)CCCC2,-10,0,23594*,?,-6
CCOC(=O)c1c(C)[nH]c(N=Nc2ccccc2C)c1C,-9,1,8580,-3,-19
O=C(NCc1ccccc1)N1CCn2c(nc3ccccc32)C1,-3,3,19281*,2,0
CN(Cc1ccccc1)c1ncnc2c1cnn2-c1ccccc1,-2,8,22100*,4,5
O=C(Nc1ccccc1SC(=O)c1ccccc1)c1ccccc1,-5,.,4042,0,-9
CC(C)C(NC(=O)COc1ccc2ccccc2c1)C(=O)N/N=C/C=C/c1ccccc1 (configuration not stated),2,-3,22567*,-1,-1
O=C(O)CNS(=O)(=O)c1ccc(F)cc1,1,-14,21439*,0,0
Cc1nc2ccc(NC(=S)NC3CC3)cc2nc1C,-2,-6,2483,2,-5
SMILES,Anthrax LF inh2,BJeLR lethal,Autofluor counter,BoNT-A LC inh2,BoNT F protease
CC(C)c1ccc(NC2CCCN(C(=O)CN3CCCC3=O)C2)cc1 (configuration not stated),1,-1,6879,-4,-6
Cc1cccc(OCCSc2nnc(-c3ccoc3C)n2C)c1,-1,4,20328*,?,-1
C=C1C(=O)OCC2C(C(=O)O)=CC3C(C)C(C)=CC123 (configuration not stated),-4,.,3517,0,-1
CCCCC(CC)C1OCC(CN2CCCCC2)O1 (configuration not stated),-10,-4,4297,-8,?
N#C/C(=C\c1ccc[nH]1)S(=O)(=O)c1ccccc1,-2,-10,16572*,-2,-5
O=C(c1sc2ccccc2c1Cl)N(Cc1ccco1)C1CCS(=O)(=O)C1 (configuration not stated),-3,1,23946*,?,-4
CCN(C(=O)CSc1nc2nc(C)cc(C)n2n1)c1ccccc1,0,2,10259,1,5
CCc1nc2ccc(C(=O)NCc3ccc(OC)cc3)cn2c1N(CC)CCOC,0,.,4351,-1,4
CCC(=O)Nc1ccc(N2CCN(Cc3ccccc3F)CC2)cc1,9,-1,?,2,14
Nc1ccc(C(=O)OCc2nc3ccccc3s2)cc1,-7,-2,4754,-2,-6
CCOCCCNC(=O)c1cc(C)nn1-c1ccccc1,-9,14,5805,-1,-10
COC(=O)c1ccc(C(=O)OC)nc1,-5,-3,4086,1,35*
CCOc1ccc(C(=O)NC(=S)Nc2ccccc2N2CCC(C)CC2)cc1[N+](=O)[O-],0,-4,?,0,-2
CCN(CC)CCCN(Cc1cc2cc3c(cc2[nH]c1=O)OCO3)C(=S)NC,-14,0,3205,-1,35*
COc1ccc(C2C3=C(CCCC3=O)Nc3c(-c4ccccc4)c(C)nn32)cc1 (configuration not stated),1,-7,22999*,-1,-4
Cn1cnnc1SCC(=O)c1ccc2c(c1)OCCO2,-4,-8,16723*,-2,-2
CCSc1nnc(NC(=O)c2cccnc2)s1,-5,3,19138*,10,13
Cc1ccc(S(=O)(=O)N(C)c2ccccc2)cc1,-1,-6,3796,0,2
Cn1c(CN2CCCC2)nc2cc(NC(=O)C3CCCCC3)ccc21,1,-3,17014*,0,0
Cc1noc(NS(=O)(=O)c2ccc(N/C=C/C(=O)c3ccncc3)cc2)c1C,-2,4,16425*,?,0
COc1ccc(-n2nc(C(=O)NCC(=O)N3CCN(c4ccccn4)CC3)c3ccccc3c2=O)cc1,-2,4,22175*,?,0
O=C1C=C(NCc2ccccc2)C2(CCCCC2)O1,1,-3,22250*,3,4
Cc1cc(C(=O)COc2cccc(-n3cnnn3)c2)c(C)n1-c1ccccc1,-3,-4,16603*,0,-2
Cc1cc(=O)oc(C)c1C(=O)NCc1c(F)cc(F)cc1F,-3,0,11214,0,-1
Cc1ccc(S(=O)(=O)NCc2ccc3c(c2)cc(C)n3C)cc1,-74,-8,1200,81*,-110
C=CCN(CC=C)C(=S)Nc1ccccc1,-1,.,22624*,3,1
